B2AR arrestin: beta2AR (human) beta-arrestin recruitment activity. P07550. beta-arrestin recruitment to beta2AR, cell-based reporter. Potency, µM (highest dose often 46.1 µM), inactives show top-dose activation, actives largely listed as activators. 330,000 compounds, 0.02% hits;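 note: potency is the fitted concentration of half-maximal effect; 0% = DMSO controls and full agonism = EC100 isoproterenol or metaproterenol; nearly all actives have a fitted effect of over 65% in size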
Target sequence (P07550 whole entry, looked up): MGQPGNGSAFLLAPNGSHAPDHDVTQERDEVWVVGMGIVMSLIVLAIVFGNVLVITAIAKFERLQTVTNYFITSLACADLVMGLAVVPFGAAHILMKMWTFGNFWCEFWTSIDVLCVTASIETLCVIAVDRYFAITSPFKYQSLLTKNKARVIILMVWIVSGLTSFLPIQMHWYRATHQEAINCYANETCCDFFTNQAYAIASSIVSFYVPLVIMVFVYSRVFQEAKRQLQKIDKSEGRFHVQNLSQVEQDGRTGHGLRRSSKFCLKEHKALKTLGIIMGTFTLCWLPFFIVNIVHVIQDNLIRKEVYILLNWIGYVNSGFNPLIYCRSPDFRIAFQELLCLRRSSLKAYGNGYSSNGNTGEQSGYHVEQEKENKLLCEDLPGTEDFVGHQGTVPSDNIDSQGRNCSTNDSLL
RORgamma inh: inhibitors of mouse ROR gamma transcriptional activity | Drosophila S2 Gal4-RORgamma UAS-luciferase reporter, 20 h | 310,000 compounds, 5.4% hits | Potency, µM (titrated, usually from 53.6 µM), inactives show at the top dose activity change, negative = inhibition, actives largely listed as inhibitors | P51450; note: potency is the fitted concentration of half-maximal effect; nearly all actives have a fitted effect of over 60% in size
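Read-out: Photinus luciferase luminescence; inhibitors lower reporter signal. Insect Schneider cells with Gal4-ROR gamma fusion under metallothionein promoter, UAS reporter; 700 uM final copper sulfate induction, 20 hr, ambient temperature.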
Gal4-VP16 FLuc: counter-screen for ROR gamma inhibitors: Gal4-VP16 reporter; Drosophila S2 Gal4-VP16 UAS-luciferase, luminescence, 20 h; Potency, µM (top dose mostly 53.6 µM), for inactives: at the highest dose activity, negative = inhibition, actives largely listed as inhibitors; 310,000 compounds, 3.5% hits; AID 2546;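 note: Gal4-VP16 expression switched on by copper sulfate through the metallothionein promoter; potency is the fitted concentration of half-maximal effect; nearly all actives have a fitted effect of over 50% in size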
TSHR antagonist: antagonists of human thyroid stimulating hormone receptor | TSHR-expressing cells, TSH-stimulated cAMP HTRF, 2 h; active compounds read low | activity change, negative = inhibition, % at 11.5 µM | 330,000 compounds, 0.2% hits;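 active = activity change below a set negative limit, meaning inhibition stronger than a set level, cut at about -70% in these data; inconclusive = activity change between two set negative limits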
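Read-out is FRET at 665 nm (cryptate excitation 337 nm) from a cryptate-tagged anti-cAMP antibody, competed by cell cAMP against cAMP-d2. Compounds are tested on freshly harvested TSHR cells challenged with 4nM TSH (EC80) for 2 hours at 37 deg C.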
ELG1 DNA repair: blocks ELG1-dependent DNA repair in HEK293T cells; HEK293T ELG1-luciferase reporter, luminescence, 16 h; DNA damage induced by 5-fluorouridine; Potency, µM (highest dose often 46.1 µM), inactives show at the highest dose activity change, negative = inhibition, usual class: inhibitors; AID 504467; 330,000 compounds, 2.3% hits; note: potency is the fitted concentration of half-maximal effect; nearly all actives have a fitted effect of over 55% in size
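In this reporter screen, reduction of luminescence relative to DMSO vehicle indicated activity. Compounds and 5-fluorouridine were added together to 2,000 cells per well, incubated for 16 hr at 37 °C, then developed with ONE-Glo.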
Numbers without * were called inactive; u = inconclusive; x = no result given; [ ] = another dose, or the depositor's remark. Rows were chosen to be rich in hits. Some 7.5% of all compounds tested hit in one or more screens of this group. Unless noted, calls come from the whole dose curve; as a rule, active = well fitted curve in the direction sought with a large enough effect; inconclusive = small, poorly fitted or top-dose-only effect, or another doubt; inactive = no such curve, though single readings can be large; an effect the other way counts as inactive or inconclusive. Unless noted, % is set by controls: 0 for no effect and ±100 for the full control effect.

SMILES	B2AR arrestin	RORgamma inh	Gal4-VP16 FLuc	TSHR antagonist	ELG1 DNA repair
O=C(N/C(=C\c1cccc([N+](=O)[O-])c1)C(=O)N1CCOCC1)c1ccco1	0%	-11%	11%	4	-8%
Cn1c(=O)c(NCCc2ccccc2)c2c3c(cccc31)C(=O)c1ccccc1-2	0%	-18%	-2%	1	21µM*
CC(=O)Nc1ccc(S(=O)(=O)N2CCC(c3nc4ccccc4[nH]3)CC2)cc1	14%	-23%[0.365 µM]	x	12	-17%
Fc1ccc(C2c3cccn3CCN2C(=S)Nc2cccc(F)c2)cc1 (centres undefined)	-1%	10µM*	-66%	-2	u
Cc1ccc(S(=O)(=O)N(C)C)cc1NC(=O)c1cccnc1Oc1ccccc1	4%	u	5%	-11	u
O=C(CN1CCN(C/C=C/c2ccccc2)CC1)NC(=O)NC1CCCCC1	0%	3%	9%	6	u
CSc1ccccc1OCc1cc(C(=O)N2CCc3c(Cl)cccc3C2)no1	0%	13µM*	u	-4	-14%
O=C(Nc1nc2ccccc2[nH]1)c1cccs1	-1%	5µM*	13µM*	-2	u
Cc1occc1C(=O)N/N=C/C=C/c1ccccc1	0%	7.1µM*	u	-9	u
Cc1ccc2nc(-c3ccccc3O)c(Nc3ccc4c(c3)OCCO4)n2c1	0%	18µM*	-23%	8	-24%
O=C(Nc1cccc(F)c1)N1CCC2(CC1)CCN(C(=O)c1csnn1)CC2	x	11%	23%	x	x
C[C@@]12C=CC(=O)C=C1CCC1C3CC(O)[C@@](O)(C(=O)CO)[C@]3(C)CC(O)[C@]12F (some centres undefined)	x	13%	-4%	x	x
Cc1ccc(C)c(NC(=O)c2ccccc2NS(=O)(=O)c2cc([N+](=O)[O-])ccc2C)c1	0%	u	14µM*	u	u
CCCCC1(C)Cc2ccccc2C(=S)N1 (centres undefined)	9%	1µM*	5.6µM*	0	1%
O=C([O-])[C@@H]1[O][Sb+]([O][Sb+]2[O][C@H]([C@H](O)CO)[C@H](O)[C@H](C(=O)[O-])[O]2)[O][C@H]([C@H](O)CO)[C@@H]1O	x	1%	-4%	x	x
O=C(Nc1cccc(S(=O)(=O)C(F)F)c1)c1ccc(Cl)c(S(=O)(=O)N2CCOCC2)c1	0%	11%	u	-28	7.3µM*
COc1cccc(C(=O)Nc2nc3ccccc3s2)c1	0%	13µM*	14µM*	-13	u
COc1cc(NC(=S)Nc2cccc(Cl)c2Cl)c(OC)cc1Cl	-1%	u	u	6	-5%
Cc1cc(Cl)ccc1N=c1ssnc1Cl	-1%	11µM*	u	-28	16µM*
Clc1cccc(N/N=C(\Cc2nc3ccccc3[nH]2)c2ccccc2)c1	0%	18µM*	-89%	-12	u
Nc1nc2c(ncn2[C@@H]2O[C@H](CO)[C@@H](O)[C@H]2O)c(=O)[nH]1	x	1%	-1%	x	x
CCCOc1ccc(-c2c(C(=O)N/N=C/c3cccnc3)nnn2-c2nonc2N)cc1	0%	13%	-4%	-6	0%
COc1ccccc1N1CCN(C(=S)Nc2ccc(F)cc2)CC1	0%	11µM*	u	30	u
Cc1ccc(-n2ncc3c2CCCC3NC(=O)CSc2ccccn2)cc1C (centres undefined)	0%	10%	1%	-19	u
S=C(NCCc1ccccn1)NC1CCCCC1	0%	13µM*	-90%	2	u
SMILES	B2AR arrestin	RORgamma inh	Gal4-VP16 FLuc	TSHR antagonist	ELG1 DNA repair
C/C1=C2N=C(/C=C3N=C(/C(C)=C4\[N-]C(C)(C5N=C1C(C)(CCC(=O)NCC(C)OP(=O)([O-])O[C@H]1C(O)C(n6cnc7cc(C)c(C)cc76)O[C@@H]1CO)C5CC(N)=O)C(C)(CC(N)=O)C4CCC(N)=O)C(C)(CC(N)=O)C\3CCC(N)=O)C(C)(C)C/2CCC(N)=O.[CH2-]C1OC(n2cnc3c(N)ncnc32)C(O)C1O.[Co] (some centres undefined)	x	-12%	-18%	x	x
Cc1cccc(NCc2n[nH]c(=S)n2-c2ccccc2)c1	0%	10µM*	-18%	10	-1%
C=CCN(CC=C)C(=S)Nc1ccc2nsnc2c1	-1%	3.5µM*	6.3µM*	32	-13%
Cc1nc(NCC2CCCO2)c2oc3ccccc3c2n1 (centres undefined)	0%	-10%	-15%	-5	-1%
CCOc1ccccc1N=Cc1c(O)n(C)c(=O)n(C)c1=O	-1%	4%	3%	-6	-2%
Cc1cc(C)c(COc2ccc(/C=N/n3c(C)n[nH]c3=S)cc2)c(C)c1	5%	2.8µM*	7.1µM*	0	-5%
C=CCNC(=S)NNC(=O)C(CCCC)CC(C)(C)O (centres undefined)	7%	2.8µM*	5.6µM*	-26	0%
CCCNC(=O)c1cc2c3ccccc3n(C)c2s1	-2%	-6%	7%	-5	u
Cc1ccc(S(=O)(=O)Nc2nc3ccccc3nc2Nc2cccc(S(=O)(=O)N3CCCC3)c2)cc1	0%	u	-10%	-42	21µM*
CC(Oc1ccc(Br)cc1)C(=O)Nn1c(=S)[nH]c2ncccc2c1=O (centres undefined)	-1%	-36%	-1%	-11	12%
S=C(NCc1ccc(Cl)cc1)NCc1ccccn1	0%	16µM*	u	-6	3%
CC(=O)N1CCN(c2ccc(NC(=S)NC(=O)c3ccc(C)c([N+](=O)[O-])c3)cc2)CC1	-1%	u	7.9µM*	0	21µM*
COCCOC(=O)C1=C(C)NC(=S)NC1/C=C/c1ccccc1 (centres undefined)	0%	13%[10 µM]	0%	23	5.8µM*
Cc1ccc(NCc2nc3ccccc3n2C)c(C)c1	-1%	13µM*	10µM*	4	u
CN(C)c1ccc(/C=N/NC(=O)c2ccc(Cl)cc2)cc1	-1%	8.9µM*	-10%	-5	7%
CCn1cnc2c1c(=O)n(CC(=O)NCc1ccccc1)c(=O)n2Cc1ccccc1	0%	0%	8%	-11	4%
CNc1nc(Cl)nc2c1ncn2CC(COC(=O)C(C)(C)C)COC(=O)C(C)(C)C	x	4%	-11%	x	x
O=C(NC(=S)Nc1ccc(F)c(Cl)c1)C1CC1	10%	5.6µM*	7.1µM*	32	10%
COc1cccc(OC)c1C1=Nn2c(nnc2-c2ccccc2C)SC1	x	-12%	-12%	x	x
COC(=O)[C@H]1C[C@@H]1[C@H](NS(=O)(=O)c1ccc(-c2ccccc2)cc1)c1ccccc1	x	38%	1%	x	x
COc1ccc(Cn2c(=S)[nH]c3cc(C(=O)N4CCN(c5ccccc5)CC4)ccc3c2=O)cc1	0%	u	2%	-2	-13%
CC(C)(C)OC(=O)N1CCC(NC(=O)c2nc[nH]c2C(=O)NCc2ccccc2)CC1	-1%	x	x	-9	13%

Compound activity as filed in PubChem BioAssay.
